# Screening data from PubChem.
# Only a selection was taken, and hits are over-represented in it overall.
# CtBP-E1A inh: CtBP/E1A binding inhibition. AlphaScreen GST-E1A/His-CtBP binding, 1536-well; stronger effect = lower value. activity change, % (concentration not given with the values). 0.49% of 340,000 active; in the data active = activity change below about -65%; inconclusive = mostly about -30% to -63%
#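 Steps: dispense buffer (Tris pH 8.0, NaCl 300 mM, TCEP 1 mM, BSA, Tween 20); add 5X protein mix (GST-E1A, His-CtBP, 125 nM each); pin 23 nL compound; 2 h at 37 °C, dark; add 5X beads (50 ug/mL); 1 h; read.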
# GALK inhibitor: galactokinase (human) inhibition; AID 1868; Potency, µM (series often up to 57.5 µM), for the others: at the highest dose activity change, negative = inhibition, actives largely listed as inhibitors; P51570; 0.007% of 270,000 active; Purified GALK, Kinase-Glo residual ATP luminescence; note: potency is the fitted concentration of half-maximal effect
# Target sequence (P51570 whole entry, looked up): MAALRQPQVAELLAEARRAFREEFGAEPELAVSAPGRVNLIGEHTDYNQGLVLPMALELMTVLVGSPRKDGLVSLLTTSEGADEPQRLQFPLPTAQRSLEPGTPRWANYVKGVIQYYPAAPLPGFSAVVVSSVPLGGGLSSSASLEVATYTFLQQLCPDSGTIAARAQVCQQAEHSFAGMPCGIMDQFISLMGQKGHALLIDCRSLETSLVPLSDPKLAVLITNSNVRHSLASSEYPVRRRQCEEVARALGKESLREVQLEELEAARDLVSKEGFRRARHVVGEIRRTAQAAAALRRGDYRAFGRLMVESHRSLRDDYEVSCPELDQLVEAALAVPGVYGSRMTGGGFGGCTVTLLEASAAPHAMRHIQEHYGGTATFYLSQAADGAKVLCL
#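 Kinase-Glo Plus luminescence measured ATP left after a 1 h room-temperature reaction. The reaction used 5 nM GALK, 100 uM galactose and 35 uM ATP at pH 8.0 (20 mM HEPES, 5 mM MgCl2, 60 mM NaCl, 1 mM DTT, 0.01% BSA).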
# Eya2 phos inh: Eya2 (human) phosphatase inhibition. O00167. recombinant Eya2, OMFP fluorescence dephosphorylation (OMFP is methylfluorescein phosphate). Potency, µM (doses to about 76.9 µM), inactives show at the top dose activity, negative = inhibition, hits mostly inhibitors. 0.006% of 330,000 active. AID 488837; note: potency is the fitted concentration of half-maximal effect
#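 Eya2 protein (added as 0.2 uM solution) was preincubated with compound for 10 min at ambient temperature in 50 mM HEPES pH 7.5, 50 mM NaCl, 5 uM MgCl2, 0.05% BSA, 1 mM DTT. OMFP (added at 50 uM) then reacted 10 min; fluorescence read at 485/525 nm.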
# Six1-Eya2 inh: blocks human Six1 binding to Eya2; Q15475+O00167; 0.56% of 360,000 active; AlphaScreen GST-Six1/His-Eya2 binding, biochemical; stronger effect = lower value; activity change, % (no concentration beside the values); in the data active = activity change below about -65%; inconclusive = mostly about -30% to -63%
#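 AlphaScreen with GST-Six1 and His-Eya2 (5X mix: 250 nM and 500 nM), glutathione donor and nickel acceptor beads; buffer 50 mM Tris pH 8.0, 300 mM NaCl, 1 mM TCEP; 1 h at 37 C in the dark.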
# JMJD2E inh: blocks human JMJD2E demethylase activity | JMJD2E catalytic domain, FDH-coupled NADH fluorescence (FDH is formaldehyde dehydrogenase) | Potency, µM (titrated, usually from 57.1 µM), without a hit: at the top dose activity change, negative = inhibition, hits mostly inhibitors | 1.6% of 230,000 active; active = well fitted inhibition curve with a large enough effect, not every such curve was filed as active; inconclusive = small, poorly fitted or top-dose-only effect, or another doubt; inactive = no such curve, though single readings can be large or run the other way;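 note: potency is the fitted concentration of half-maximal effect; 0% = wells with enzyme and -100% = buffer wells without enzyme; nearly all actives have a fitted effect of over 50% in size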
# Anesthetic bind: candidate novel general anesthetic via apoferritin binding; P02791; apoferritin/1-aminoanthracene competitive binding, fluorescence; Potency, µM (doses to about 77.5 µM), for inactives: at the highest dose activity change, negative = displacement, usual class: inhibitors; 0.074% of 350,000 active; AID 485281; note: potency is the fitted concentration of half-maximal effect; nearly all actives have a fitted effect of over 20% in size
# Target sequence (P02791 2-175 limits assumed): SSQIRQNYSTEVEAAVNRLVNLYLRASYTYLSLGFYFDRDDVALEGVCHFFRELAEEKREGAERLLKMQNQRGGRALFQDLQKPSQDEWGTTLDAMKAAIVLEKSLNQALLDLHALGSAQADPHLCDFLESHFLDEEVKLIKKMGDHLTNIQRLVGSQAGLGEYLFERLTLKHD
#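 10 uM apoferritin + 50% sat. 1-AMA, PBS; cpd 10 min RT; Ex380/Em535 endpoint; normalized to free probe vs complex; 4-param Hill fit; propofol titration as pos. ctrl.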
# Starred values were filed as active, the others as inactive; ? = inconclusive; nt = not tested or not shown; ! = not confirmed by another sample; [ ] = another dose, or the depositor's remark. Unless noted, calls come from the whole dose curve; as a rule, active = well fitted curve in the direction sought with a large enough effect; inconclusive = small, poorly fitted or top-dose-only effect, or another doubt; inactive = no such curve, though single readings can be large; an effect the other way counts as inactive or inconclusive. Unless noted, % is set by controls: 0 for no effect and ±100 for the full control effect.
SMILES,CtBP-E1A inh,GALK inhibitor,Eya2 phos inh,Six1-Eya2 inh,JMJD2E inh,Anesthetic bind
O=C1NC(=O)/C(=C\c2ccc(O)cc2O)S1,nt,1.7%,-6.1%,?,15.8µM*,-10.9%
CCOc1ccc(-n2c(C)cc(/C=C3/C(=N)N4C(=NC3=O)SN=C4S(C)(=O)=O)c2C)cc1,nt,0.0%,-0.5%,-5.0,?,-7.6%
O=[N+]([O-])c1ccccc1-c1ccc(C(=S)N2CCCCC2)o1,?,-0.5%,?,?,-4.3%,?
COc1cc(-c2oc3cc(O)cc(O)c3c(=O)c2O[C@@H]2O[C@H](CO)[C@@H](O)[C@H](O)[C@H]2O)ccc1O,nt,nt,nt,nt,nt,-14.5%
Cc1c(C(=O)Nc2ccc(-c3nc4cc(Cl)ccc4o3)cc2)oc2ccccc12,nt,nt,nt,nt,nt,5.7%
O=C(O)c1ccc(Nc2nc(-c3cc4ccccc4oc3=O)cs2)cc1O,-3.3,-1.2%,-6.1%,-15.1,20µM*,-3.0%
COc1ccc(Nc2cc(C)c3cc(NC(=O)c4cc(OC)cc(OC)c4)ccc3n2)cc1,nt,nt,nt,nt,nt,190.7%
Cc1ccc(Cl)cc1NC(=O)c1cc2ccccc2cc1O,11.2,nt,-3.1%,7.4,22.4µM*,7.3%
Cc1ccc(C(=O)c2oc3ccccc3c2NC(=O)Cc2ccccc2)cc1,nt,nt,nt,nt,nt,0.2%
Cc1ccccc1/C=C1\SC(=S)N(/N=C/c2cc([N+](=O)[O-])ccc2O)C1=O,-91.6*,1.8%,-19.9%,?,-28.9%,-11.3%
COc1cccc(/C=N/Nc2ncnc(Cl)c2N)c1O,-79.1*,2.6%,-6.4%,-88.4*,25.1µM*,-2.9%
CCSc1nc2c([nH]c3ccccc32)c(=O)n1-c1ccc(OC)cc1,nt,nt,nt,nt,nt,10.4%
c1ccc(-c2nnc(-c3ccccn3)c(-c3ccccn3)n2)nc1,?,2.5%,-17.9%,-21.8,3.7%,-1.5%
S=c1sscc1-c1ccccc1,-80.7*,nt,nt,-70.1*,nt,nt
COc1ccc(C(=O)N/N=C/c2c(C)[nH]c(=O)[nH]c2=O)cc1,-85.9*,8.8%,-9.1%,?,-2.1%,-8.3%
CCOC(=O)c1c(-c2ccc(-c3ccccc3)cc2)csc1NC(=O)CCN1CCOCC1,-7.3,-2.0%,-2.4%,-9.3,-29.6%,-8.0%
COC(=O)C1(C(=O)OC)C/C=C\Cc2ccccc2[C@@H]1C[N+](=O)[O-],nt,nt,nt,nt,-0.9%,nt
CC1=NN(c2ccccc2)C(=O)C1N=Nc1ccccc1 (stereo not given),-18.4,3.7%,6.2%,-20.9,7.1%,-7.1%
CC1(Cn2ccnn2)[C@H](C(=O)O)N2C(=O)C[C@H]2S1(=O)=O (stereo not given in full),nt,nt,nt,nt,nt,-11.2%
COc1ccc(-n2c(SCC(=O)NCc3ccccc3)nc3n[nH]c(C)c3c2=N)cc1,nt,nt,nt,nt,nt,-0.4%
N#Cc1cccc(NC(=O)CSc2nnc(-c3n[nH]c4ccccc34)o2)c1,-86.6*,3.1%,15.3%,-25.8,?,-11.2%
O=C(/C=C/c1ccccc1)Oc1cccc2cccnc12,nt,-0.6%,5.5%,-72.9*,-22.6%,-6.1%
CC1Cc2ccccc2N1C(=O)CSc1ccccc1 (stereo not given),17.5,-1.3%,-8.2%,9.9,-3.5%,6.31µM*
O=C(O)c1ccc(CCN2CCN(CC=Cc3ccc(Cl)cc3)CC2)cc1,nt,nt,nt,nt,nt,4.6%
O=C(CNC(=O)c1cccnc1)N/N=C/c1ccc(O)cc1O,-86.3*,nt,15.3%,-71.6*,nt,-3.3%
SMILES,CtBP-E1A inh,GALK inhibitor,Eya2 phos inh,Six1-Eya2 inh,JMJD2E inh,Anesthetic bind
CC(=O)n1cc([C@H]2C=C(C(=O)N3CCN(Cc4ccccc4)CC3)O[C@@H](OCCCCO)C2)c2ccccc21,-4.6,-4.4%,8.2%,-9.3,?,-18.3%
CC1(C)SC2C(C(=O)O)N=C(Cc3ccccc3)N2C1C(=O)O (stereo not given),-84.1*,nt,nt,-81.0*,nt,nt
CCOC(=O)c1ccc(CN(Cc2ccc(OC)cc2)S(=O)(=O)c2cccc(C(F)(F)F)c2)cc1,nt,nt,nt,nt,nt,59.5%
O=C(CN1C(=O)c2ccccc2S1(=O)=O)c1ccc(O)c(O)c1,-11.9,5.0%,0.6%,-12.9,14.1µM*,-12.8%
COc1cc(/C=N/Nc2nn3cnnc3c3ccccc23)ccc1O,-89.5*,8.2%,13.1%,-88.7*,-4.5%,-9.7%
O=C(NCCO)c1ccc(-c2nnc(Nc3ccc(OC(F)(F)Cl)cc3)c3ccccc23)cc1,nt,nt,nt,nt,nt,88.3%
CCCCC(=Nc1ccc(N)cc1)C1=C(O)C(C(=O)OC)C(C)(C)CC1=O (stereo not given),?,-0.8%,-9.8%,-21.7,?,155.2%
CC1CC(C)CN(c2ccc([N+](=O)[O-])cc2-c2nn[nH]n2)C1 (stereo not given),-3.0,1.2%,5.0%,35.7,3.16µM*,2.9%
CCCN1CCN(c2nnc(-n3cccc3C(=O)Nc3ccccc3C(F)(F)F)s2)CC1,nt,nt,nt,nt,nt,1.5%
CC(N)c1csc(Nc2ccc(C(=O)NCCCO)cn2)n1 (stereo not given),-83.4*,nt,nt,-68.7*,nt,nt
O=C1c2ccccc2C(=O)c2c(NCCCN(CCO)CCO)cccc21,-28.5,7.4%,-4.0%,?,-3.0%,?
C[C@]12CCC(=O)C=C1CC[C@@H]1C2[C@@H](O)C[C@@]2(C)[C@H]1CC[C@]2(O)C(=O)CO (stereo not given in full),nt,nt,nt,nt,2.0%,nt
COc1cccc(/C=C/C(=O)OCC(=O)Nc2cccc(S(=O)(=O)NC3=NCCCCC3)c2)c1,-76.3*,nt,-13.6%,-17.3,nt,nt
COc1ccc(-c2noc(CSCC(=O)Nc3ccc(C)cc3Br)n2)cc1OC,nt,nt,nt,nt,nt,-5.7%
O=C(Nc1ccc2c(c1)N(C1CCCC1)C(=O)c1ccccc1S2)c1ccc(F)cc1,nt,nt,nt,nt,nt,-2.0%
O=C(CSC1=NNC(c2ccccn2)S1)Nc1ccccc1 (stereo not given),-94.0*,-1.6%,-7.7%,-93.9*,?,-12.4%
Cc1ccc(NC(=S)NNC(=O)c2nn(C)c(C)c2Cl)cc1,?,-1.4%,5.4%,-29.7,12.6µM*,-19.0%
NC1=NC2C(N=C(Br)N2[C@@H]2O[C@H]3COP(=O)(O)O[C@@H]3[C@@H]2O)C(=O)N1 (stereo not given in full),nt,nt,nt,nt,nt,8.9%
Cc1cc([N+](=O)[O-])nn1Cc1ccc(C(=O)N/N=C/c2ccc(O)cc2O)cc1,?,-1.3%,-2.4%,-88.5*,?,-6.1%
CC(NC(=O)Cn1nc(-c2ccccc2)c2ccccc2c1=O)c1ccccc1 (stereo not given),-4.8,nt,-13.0%,3.4,-2.2%,14.1µM*
CC(C)(C)c1ccc(C(=O)COC(=O)CN2C(=O)NC3(CCCC3)C2=O)cc1,2.0,-9.4%,-6.1%,-4.2,nt,25.1µM*
